Most compounds without a hit are left out; they make up all but 3.1% or so of the library.
TWEAK-Fn14 inh: blocks TWEAK-Fn14 interaction in a reporter cell assay; inhibition, % at 10 µM; 360,000 compounds, 2% hits; TWEAK-stimulated Fn14 reporter cells, luciferase luminescence, 8 h; AID 1159606; in the data active = inhibition above about 50%
PAX8 inh HTS: PAX8 transcriptional activity inhibition | RMG-I TPO-luciferase reporter, SteadyGlo, 24 h | inhibition, % at 12.6 µM | 360,000 compounds, 1.2% hits;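 active = mean replicate inhibition at least 60% with every replicate also reaching 60%; inconclusive = only one of the two criteria is met; inactive = mean below 60% and not all replicates reaching 60%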;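 note: luciferase light reporting Pax8 driven TPO promoter activity; plate controls were median of neutral control wells for no effect and mitoxantrone controls for full effect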
LGR2 inh: blocks bursicon-induced cAMP signaling via Drosophila LGR2; HEK293 LGR2, CRE-luciferase, bursicon-stimulated, 4 h; inhibition, % at 9.99 µM; 380,000 compounds, 0.35% hits; AID 720647;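 active = drop in luminescence signal, shown as inhibition above about 50% in the replicate tests, limit read from the data, passing the limit was not always enough; inconclusive = probably only some replicates passing the limit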;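 note: agonist challenge used bursicon conditioned medium at about half maximal strength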
EWS-Fli inh: inhibitors of EWS/Fli oncoprotein transcriptional activity; A673 NR0B1-luciferase reporter, viability-normalised; inhibition, % at 12.6 µM; 350,000 compounds, 0.67% hits; AID 651661;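 active = mean inhibition of at least 50% after viability correction, with every replicate also passing that limit; inconclusive = mean reaches 50% but only one of two replicates passes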;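 note: firefly luciferase signal divided by Alamar Blue viability fluorescence both relative to DMSO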
LMP1 NFkB inh: Epstein-Barr LMP1 NF-kappaB reporter inhibition; LMP1-induced NF-kappaB luciferase reporter cells, luminescence; inhibition, % at 12.5 µM; 350,000 compounds, 0.69% hits; in the data active = inhibition above about 41%; inconclusive = no clear call, values can overlap the other calls;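 note: 0% = neutral control wells and 100% = reference inhibitor control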
TROY NFkB inh: blocks TROY-dependent signaling in reporter cells. Q293 LMP1-TROYcd NF-kB luciferase reporter, 4 h. 360,000 compounds, 0.98% hits. inhibition, % at 10 µM;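 active = compounds whose plate-normalised and pattern-corrected inhibition of the luciferase reporter signal at the single screening dose is 50% or more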
Starred values were filed as active, the others as inactive; ? = inconclusive; . = not tested or not shown.

SMILES	TWEAK-Fn14 inh	PAX8 inh HTS	LGR2 inh	EWS-Fli inh	LMP1 NFkB inh	TROY NFkB inh
CN1c2ccc(-c3ccccc3F)cc2[C@@H]2[C@@H](CCN2S(=O)(=O)c2ccccc2)[C@@H]1CO	.	-0.7	13.6	8.1	.	.
CCCCCN=Cc1c(C)[nH]n(-c2nc3ccccc3s2)c1=O	86.7*	36.1	59.7*	.	51.4*	38.8
C[C@@H]1CCCCO[C@H](CN(C)S(=O)(=O)c2cn(C)cn2)[C@@H](C)CN([C@@H](C)CO)C(=O)c2cc(NC(=O)CCCN(C)C)ccc2O1	.	-5.0	-1.2	-0.2	.	.
O=C(C[C@H]1C[C@@H]2c3cc(NS(=O)(=O)c4ccc(F)cc4)ccc3O[C@@H]2[C@@H](CO)O1)N1CCc2ccccc2C1	.	87.0*	30.8	16.7	.	.
Cc1cc(C(=O)Nc2ccc(Cl)cc2)n(-c2ccccc2)n1	-12.6	-37.6	-11.6	-24.7	2.6	-56.7
Cc1c(NC(=O)c2cccc(NC(=O)COc3ccccc3C#N)c2)c(=O)n(-c2ccccc2)n1C	-12.3	65.1*	?	?	54.5*	-59.0
C[C@H]1CN([C@@H](C)CO)C(=O)Cc2cc(NC(=O)NC3CCCCC3)ccc2O[C@@H]1CN(C)C(=O)Nc1ccc(C(F)(F)F)cc1	.	-14.6	-4.4	-0.7	.	.
C[C@H]1CCCCO[C@H](CN(C)Cc2ccc(Cl)c(Cl)c2)[C@@H](C)CN([C@@H](C)CO)C(=O)c2cc(NC(=O)Cc3ccccc3)ccc2O1	.	?	-0.2	18.1	.	.
Cn1c2ccccc2c(=O)c2cc(C#CC3=CCCCC3)ccc21	48.1	-13.2	8.7	-33.8	-9.8	60.0*
Cc1sc2nc(SCC(=O)Nc3cccc(C(=O)O)c3)[nH]c(=O)c2c1C	-5.5	-4.0	-1.1	-2.5	-5.7	2.4
O=C(C1CC(=O)N(c2ccc3c(c2)OCCO3)C1)N1CCN(c2ccccc2)CC1 (stereo unspecified)	63.5*	-10.4	8.6	-9.6	13.3	28.2
CCCC#Cc1ccc([C@@H]2[C@@H](C#N)N(C(=O)C3CCCCC3)[C@H]2CO)cc1	.	82.5*	4.3	13.8	.	.
CO[C@@H]1CN(C)C(=O)c2cc(NC(=O)C3CC3)ccc2OC[C@@H](C)N(Cc2ccccc2C(=O)O)C[C@H]1C	.	11.6	-20.5	-8.5	.	.
CN1C(=O)C(CC(=O)NC2CCCCC2)SC1=Nc1ccccc1 (stereo unspecified)	2.6	7.2	3.7	-1.8	64.3*	-9.4
O=C(COC(=O)c1ccc[nH]c1=O)Nc1ccc(S(=O)(=O)N2CCCC2)cc1	10.4	32.7	0.0	-1.2	2.5	56.2*
C[C@@H]1CN([C@H](C)CO)C(=O)c2cc(NC(=O)Nc3ccc(F)cc3)ccc2O[C@H]1CN(C)Cc1ccc(-c2ccccc2)cc1	.	.	15.6	10.7	.	.
C[C@@H]1CCCCO[C@@H](CN(C)Cc2ccccc2)[C@H](C)CN([C@H](C)CO)C(=O)c2cc(NC(=O)Nc3ccc(C(F)(F)F)cc3)ccc2O1	.	112.1*	15.3	15.8	.	.
Cc1ccsc1C(=O)N/N=C/c1ccc2c(c1)OCO2	55.1*	-129.3	?	-36.7	-12.4	-1.9
c1ccc(-c2cc3c(N4CCN(c5ccccc5)CC4)ncnc3s2)cc1	42.5	31.2	-41.3	5.7	5.6	27.0
CCN(C(=O)c1cccc(NC(=O)c2ccccc2)c1)C1CCCCC1	18.8	8.7	9.3	-6.0	51.3*	1.1
CS(=O)(=O)N1CCN(C/C=C/c2ccccc2)CC1	16.3	.	.	.	5.7	9.0
CC(=O)Oc1ccc(Cn2c(C)c(C(=O)NCc3ccc4c(c3)OCCO4)sc2=O)cc1	6.1	14.9	9.7	-0.4	.	67.3*
CCN(CC)S(=O)(=O)c1cccc(C(=O)NCCc2ccccc2)c1	6.6	.	-63.8	.	-24.1	-11.0
O=C(N/N=C/c1ccccn1)c1cc(-c2ccc(Br)cc2)nc2ccccc12	99.7*	65.8*	11.2	17.3	2.6	-4.6
CCCNC(=O)[C@H]1[C@H](CO)[C@H]2Cn3c(cccc3=O)[C@@H]1N2S(=O)(=O)c1ccccc1F	.	.	4.0	-16.9	.	.
SMILES	TWEAK-Fn14 inh	PAX8 inh HTS	LGR2 inh	EWS-Fli inh	LMP1 NFkB inh	TROY NFkB inh
Cc1ccnc2c1ccc1c(C)ccnc12	-7.0	.	.	.	83.7*	-14.7
Cn1c(N=Nc2ccccc2)nc2ccccc21	79.3*	.	.	17.3	1.9	40.2
O=C(N/N=C/c1ccco1)c1cc([N+](=O)[O-])cc([N+](=O)[O-])c1	-11.7	-14.6	20.9	82.1*	0.9	14.2
CCOc1ccc(NS(=O)(=O)c2ccc(NS(C)(=O)=O)cc2)cc1	-14.1	.	.	.	5.1	9.8
CO[C@@H]1CN(C)C(=O)c2ccc(NC(=O)C3CCOCC3)cc2OC[C@@H](C)N(Cc2nccs2)C[C@@H]1C	.	.	11.3	-2.1	.	.
Cc1ccc2c(Cl)cc(Cl)c(OCC(=O)Nc3cccc(S(=O)(=O)N(C)C)c3)c2n1	-13.8	19.8	-2.8	.	13.7	20.1
CN(CC(=O)Nc1cccnc1)S(=O)(=O)c1ccc(Br)cc1	-12.5	-1.8	-0.2	-3.1	49.6*	16.8
O=C(Cc1cccnc1)N1CC(=O)N2[C@H](C1)[C@H](c1ccc(/C=C/c3ccccc3)cc1)[C@@H]2CO	.	?	1.9	0.2	.	.
O=C1CCCC/C1=C/Nc1cccc(C(F)(F)F)c1	-11.3	11.7	-5.4	-22.3	-0.7	-10.6
O=C(Nc1cccc(S(=O)(=O)NCc2ccco2)c1)c1cc(-c2ccccc2)nc2ccccc12	36.0	76.0*	9.6	17.2	12.7	13.4
CC=Cc1ccc2n(c1=O)C[C@@H]1[C@@H](CO)[C@H](C(=O)NC3CCCC3)N(CCC)[C@H]21 (mixture of isomers)	.	.	-6.8	-4.6	.	.
C[C@@H]1CN([C@H](C)CO)C(=O)Cc2cc(NC(=O)Nc3ccc(F)cc3)ccc2O[C@H]1CN(C)Cc1ccncc1	.	-1.7	.	-5.0	.	.
O=C(NC1CCCC1)c1noc2c1CCCCC2	-9.8	.	.	.	41.8*	-10.4
O=C1CSC(=S)N1Cc1ccccc1	-14.1	-6.1	18.4	-2.3	41.5*	5.6
COc1ccc(Cl)cc1N1C(=O)/C(=C/c2sccc2C)N=C1SCC(=O)NC1CC1	-10.0	32.6	-2.3	11.8	.	-7.7
C[C@H]1CN([C@@H](C)CO)C(=O)Cc2cc(NC(=O)Nc3ccc(C(F)(F)F)cc3)ccc2O[C@H]1CN(C)CC1CCCCC1	.	-6.9	-6.2	0.4	.	.
COCC(=O)N(C)C[C@H]1Oc2cc(C3=CCCCC3)ccc2S(=O)(=O)N([C@@H](C)CO)C[C@@H]1C	.	.	2.5	11.5	.	.
C[C@@H]1CN([C@@H](C)CO)C(=O)c2cc(NC(=O)Nc3ccccc3)ccc2O[C@@H]1CN(C)C(=O)Nc1cccc2ccccc12	.	.	-8.4	13.0	.	.
Cc1cc(N2CCN(Cc3cn(C)nc3-c3cccc(Cl)c3)CC2)cc(C)n1	8.4	12.7	22.3	57.7*	-12.2	24.9
CN1C/C(=C/c2ccncc2)C(=O)/C(=C/c2ccncc2)C1	7.9	-18.4	1.1	56.2*	3.7	9.2
C[C@@H]1CCCCO[C@@H](CN(C)C(=O)C2CCCCC2)[C@@H](C)CN([C@H](C)CO)C(=O)c2cc(NC(=O)Nc3ccc(F)cc3)ccc2O1	.	2.2	-2.4	1.6	.	.
Cc1cc(C)c(C)c(S(=O)(=O)N2CCN(Cc3nc4ccccc4[nH]3)CC2)c1C	7.2	.	.	.	0.4	9.1
CN(C)S(=O)(=O)c1ccc(C(=O)OCc2nnc(-c3ccccc3)o2)cc1	-8.5	-10.9	11.2	-5.6	3.8	-3.8

Screening data deposited in PubChem by several laboratories.
